Results on 103 compounds are retold here after PubChem BioAssay AID2551 (National Center for Advancing Translational Sciences (NCATS), 2010).

Where “and” joins values, the source holds several entries; their conditions need not be identical. Equal values may be shown once. About 17,000 (5.5%) of roughly 310,000 compounds were called active. Not shown: some 11% with an inconclusive outcome. The call rests on the fitted dose curve; in most records, active means well fitted inhibition curve with a large enough effect; inconclusive means small, poorly fitted or top-dose-only effect, or effect the other way; inactive means no such curve, though single readings can be large or run the other way. What follows is part of a selection rich in actives, with near analogues and random picks from the rest. Entries that show only a call come without a potency. A structure can be active in one record and inactive in another.
Potency means the concentration at half of the fitted maximal effect.

Sequence of Nuclear receptor ROR-gamma (Mus musculus) (P51450 whole entry, looked up, the tested form may be a part): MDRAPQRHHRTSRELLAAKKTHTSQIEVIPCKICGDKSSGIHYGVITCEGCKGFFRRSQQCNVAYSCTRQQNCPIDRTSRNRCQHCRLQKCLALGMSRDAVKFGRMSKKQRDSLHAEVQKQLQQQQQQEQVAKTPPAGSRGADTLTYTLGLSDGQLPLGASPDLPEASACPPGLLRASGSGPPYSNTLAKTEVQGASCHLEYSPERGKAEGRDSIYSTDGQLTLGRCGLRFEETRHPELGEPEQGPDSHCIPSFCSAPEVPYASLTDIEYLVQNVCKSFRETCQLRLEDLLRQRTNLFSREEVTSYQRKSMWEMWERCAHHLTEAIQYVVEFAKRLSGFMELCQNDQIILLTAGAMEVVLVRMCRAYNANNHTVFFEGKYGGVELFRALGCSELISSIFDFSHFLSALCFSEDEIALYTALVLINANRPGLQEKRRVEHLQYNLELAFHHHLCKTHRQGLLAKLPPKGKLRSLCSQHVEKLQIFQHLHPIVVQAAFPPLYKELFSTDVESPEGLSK

The assay has as its target Nuclear receptor ROR-gamma (Mus musculus) (UniProt P51450). Put plainly: qHTS for inhibitors of ROR gamma transcriptional activity. Further: nearly all actives have a fitted effect of over 60% in size. The conditions noted are these: Drosophila S2 Gal4-RORgamma UAS-luciferase reporter, 20 h; series mostly up to 53.6 µM. The method in brief: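 Using a luciferase readout, inhibitors were identified by reduced reporter activity in Drosophila cells coexpressing a copper-inducible Gal4–ROR gamma fusion and UAS-driven Photinus luciferase, incubated 20 hr after 700 uM copper sulfate.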
On to `Cc1ccccc1NC(=S)N(CCCN1CCOCC1)Cc1cccs1`, for which the Potency result is “inactive”.

`COC(=O)C1=CN(c2ccc(F)c(F)c2)C=C(C(=O)OC)C1c1ccc([N+](=O)[O-])cc1`: the Potency result is “inactive”. Same read-out and setting: as for `CCc1nc(Nc2ccc(NC(C)=O)cc2)c2oc3ccccc3c2n1`, the entry is “inactive”; as for `CCOC(=O)C1=C(c2ccccc2)NC(=O)NC1c1cc(OC)c(OC)cc1OC` (stereo not drawn), “inactive”. On to `COc1ccc(CN(C)C(=S)Nc2ccc(Cl)cc2Cl)cc1`, for which the Potency is 17.8 µM (active). The same measure, in the same setting: as for `CCOc1ccc(C(=O)NC(=S)Nc2ccc(N3CCOCC3)c(Cl)c2)cc1[N+](=O)[O-]`, the figure is 3.16 µM (active); as for `Cc1ccc(CSCC(N)C(=O)O)cc1` (stereo not drawn), “inactive”; as for `COc1ccc(/C=C/C(=O)NC(=S)N2CCCC(C(N)=O)C2)cc1` (stereo not drawn), “inactive”. In the case of `O=C(Nc1nnc(C2CC2)s1)c1cc(Cl)sc1Cl`, the Potency is 11.2 µM (active). For the compound `O=C(c1ccc(F)cc1)N1CCCC(C(=O)N2CCCCC2)C1` (stereo not drawn), the Potency entry was “inactive”. Still for that read-out and setting: as for `COc1ccc(Cc2nnc(NC(=O)c3cc(OC)c(OC)c(OC)c3)s2)cc1OC`, the figure is 7.08 µM (active); as for `C#CCN(N(C)c1ncc(C(F)(F)F)cc1Cl)S(=O)(=O)c1ccc2ccccc2c1`, “inactive”; as for `CCOC(=O)c1c(NC(=O)c2ccc(N3CCOCC3)c([N+](=O)[O-])c2)sc(C)c1C`, “inactive”. Same read-out and setting: the result for `COc1ccc(CC(=O)N2N=C(C)CC2(O)C(F)(F)F)cc1` (stereo not drawn) reads 7.94 µM (active); that for `COc1ccccc1NC(=O)C(C)OC(=O)CC1CCCC1` (stereo not drawn), “inactive”; that for `CCCCOc1ccc(-c2nnc(-c3ccco3)o2)cc1`, “inactive”. Still for that read-out and setting: as for `O=C(NC1CCCC1)C(c1ccc(Cl)cc1)N(C(=O)c1csnn1)C1CC1` (stereo not drawn), the entry is “inactive”. In the case of `O=C(N/N=C/c1ccccc1O)/C(=C/c1ccccc1)CCO`, the Potency was 1.12 µM (active). Still for that read-out and setting: the result for `Brc1cc(/C=N/n2cnnc2)oc1Br` reads “inactive”; that for `C=CC(COCc1ccccc1)N(Cc1ccccc1)S(=O)(=O)c1ccccc1Br` (stereo not drawn), 7.94 µM (active).

As for `C=CCCN(Cc1ccccc1)S(=O)(=O)c1ccccc1Br`, the Potency result was “inactive”. On the same count and under the same terms, as for `O=C1/C(=C\c2cccnc2)CN(Cc2ccccc2)C/C1=C\c1cccnc1`, the figure is 6.31 µM (active); as for `CCCCCN(C(=O)CCC(=O)OCC(=O)NCc1ccc(OC)cc1)c1c(N)n(CCCC)c(=O)[nH]c1=O`, “inactive”; as for `Cc1ccc(CC2S/C(=C(/C#N)C(=O)N3CCOCC3)N(c3ccccc3)C2=O)cc1` (stereo not drawn), “inactive”. Regarding `O=C(C1CC(=O)N(C2CCCCC2)C1)N1CCN(c2ccccc2)CC1` (stereo not drawn), the Potency result is “inactive”.

With `Cc1ccnc(Nc2nc3ccccc3s2)n1`, the Potency result is “inactive”. On the same count and under the same terms, the result for `CCc1cc(-c2nnc(SCC(=O)NC3CC3)n2C)cs1` reads “inactive”; that for `CCCCN1C(=S)NC[C@@H]1C(C)CC` (stereo partly drawn), 3.55 µM (active); that for `COc1ccc(N(C(=O)c2snc(C(N)=O)c2N)C(C(=O)NC2CCCC2)c2ccco2)cc1OC` (stereo not drawn), “inactive”.

`CC1C(=O)Nc2ccccc2N1C(=O)c1c(F)cccc1F` (stereo not drawn): the Potency result was “inactive”. Still for that read-out and setting: the result for `Cc1sc2ncn(CC(=O)NCCCC(=O)N(C)Cc3ccccc3)c(=O)c2c1C` reads “inactive”. Regarding `CC(C)(C)NC(=O)CSc1nnc(NC(=O)CCc2ccccc2)s1`, the activity change, negative = inhibition is 5.59% [at 1.91 µM] (inactive).

Consider `CCOC(=O)c1c(C)[nH]c(=S)c(C#N)c1-c1ccccc1`, for which the Potency is 12.6 µM (active). The same measure, in the same setting: the result for `C/C(=N\O)C1(C)N(O)C(C)(C)C(c2ccc(Br)cc2)=[N+]1[O-]` (stereo not drawn) reads “inactive”; that for `Cc1ccc(C(=O)Nc2ccc(NC(=O)c3cccs3)cc2)c(C)c1`, “inactive”; that for `O=C(c1cccc(Br)c1)N1CCN(C2=NS(=O)(=O)c3ccccc32)CC1`, “inactive”. Same read-out and setting: the result for `COc1ccc2cc(C(=O)O)n(CC(=O)c3ccccc3)c2c1` reads “inactive”. The same measure, in the same setting: as for `Cc1ccc(Nc2nc(N)nc(CSc3nnc(C)s3)n2)cc1`, the entry is “inactive”; as for `Cc1cc(/C=N/NC(=O)CC2(C)OCCO2)c(C)n1-c1ccc(Cl)c(Cl)c1`, 17.8 µM (active).

For the compound `O=C(/C=C/c1ccccc1)Nc1nnc(SCC(=O)c2ccc3ccccc3c2)s1`, the Potency entry was “inactive”. The same measure, in the same setting: as for `COc1ccc(Cl)cc1NS(=O)(=O)c1cccc(C(=O)NCC2CCCO2)c1` (stereo not drawn), the entry is “inactive”; as for `S=c1[nH]nc(CSCc2ccc(Cl)cc2Cl)n1-c1ccccc1`, 1.26 µM (active). `CCCN1CCN(C(=O)CCCNC(=O)c2ccc(Cl)cc2)CC1`: the Potency result is “inactive”. In the case of `Cc1cc(C)c2c(n1)nn1c(-n3ccnc3)cc(C)nc21`, the Potency was 10 µM (active). The same measure, in the same setting: the result for `COc1cccc(N(CC(=O)NC2CCCCCC2)S(=O)(=O)c2ccccc2)c1` reads “inactive”; that for `CC1CCN(C(=O)/C(=C\c2ccccc2)NC(=O)c2ccccc2)CC1`, “inactive”.

Take `Cc1cc(NCc2ccco2)n2c(nc3ccccc32)c1C#N`: the Potency result was “inactive”.

As to `CCc1ccc(OCC(=O)N(Cc2ccccc2)C2CCS(=O)(=O)C2)cc1` (stereo not drawn), the Potency result was “inactive”. In the case of `CCC1(C)Cc2c(sc3[nH]c(=S)n(Cc4ccccc4)c(=O)c23)CO1` (stereo not drawn), the Potency is 0.708 µM (active). Still for that read-out and setting: the result for `Brc1ccc(/C=N/N2CCN(C3c4ccccc4-c4ccccc43)CC2)s1` reads “inactive”; that for `CC(C)N(C(=O)Cn1cc(S(=O)(=O)CC(=O)N2CCOCC2)c2ccccc21)C(C)C`, “inactive”. Same read-out and setting: the result for `CN(C)CCCn1c(=O)n(Cc2ccccc2)c(=O)c2c3c(sc21)CCCCC3` reads “inactive”.

As for `O=C(NC(=O)c1ccccc1)NC(=O)c1ccccc1`, the Potency entry was “inactive”. Same read-out and setting: as for `CN(CC1CCCO1)S(=O)(=O)c1ccc(C(=O)Nc2ccc([N+](=O)[O-])cc2)cc1` (stereo not drawn), the entry is “inactive”; as for `O=C(Nc1ccc(S(=O)(=O)N2CCOCC2)cc1)c1ccc2ncsc2c1`, “inactive”. As for `Cc1cc(C)n(CCNS(=O)(=O)c2ccc(Cl)cc2)n1`, the Potency result is “inactive”. Still for that read-out and setting: the result for `COC(=O)Cn1cc(C(=O)c2cccs2)c2ccccc21` reads “inactive”.

Turning to `COc1ccc(CN2CN(C3CCCC3)CSC2=S)cc1`, the Potency is 7.94 µM (active). On to `O=C(Nc1ccc(NC(=O)c2ccccc2F)cc1)c1ccccc1F`, for which the Potency entry was “inactive”.

On to `O=C(Nc1ccc(N2CCCC2=O)cc1)c1cncc(Br)c1`, for which the Potency result was “inactive”. `O=C1c2cccc3cc(Br)cc(c23)C(=O)N1Nc1ccccc1`: the Potency entry is “inactive”.

Consider `CCCOc1ccc(C(=O)NCCc2ccccc2)cc1`, for which the Potency is 11.2 µM (active).

As for `Cc1ccc2cc(/C=N/Nc3ccc(C(=O)O)cc3)c(Cl)nc2c1`, the Potency result is “inactive”. Turning to `C/C(=N\Nc1nc(N2CCOCC2)nc(N2CCOCC2)n1)c1ccc([N+](=O)[O-])cc1`, the Potency entry was “inactive”.

Turning to `O=C(c1ccco1)N1CCN(Cc2cccc(C(F)(F)F)c2)CC1`, the Potency entry was “inactive”.

`O=C(NCc1cccc(CNC(=O)Nc2cccc(O)c2)c1)Nc1cccc(O)c1`: the Potency result was “inactive”. As to `Cc1cc(N2CCN(C)CC2)nc2ccc(NC(=S)N3CCOCC3)cc12`, the Potency entry is “inactive”. `Cn1c(CCN2CCCC2)nc2cc(NS(=O)(=O)c3ccccc3)ccc21`: the Potency result was “inactive”. Still for that read-out and setting: the result for `COC(=O)c1cccc(C(=O)N2CCC(CCC(=O)NCc3ccc(F)cc3)CC2)c1` reads “inactive”; that for `O=C(CNC(=O)c1cccnc1)N/N=C/c1cc(Br)c(O)c(Br)c1`, “inactive”; that for `CN(C)CCCn1c(SCc2ccc(Cl)cc2)nnc1-c1ccncc1`, “inactive”. Still for that read-out and setting: as for `O=C(Nn1cc(C(=O)N2CCN(c3ccccc3F)CC2)c2ccccc2c1=O)c1cnccn1`, the figure is 14.1 µM (active). Same read-out and setting: as for `COc1cc2ccccc2cc1C(=O)Nc1ccccc1C`, the entry is “inactive”; as for `CNC(=S)N1CCN(c2ccccn2)CC1`, “inactive”; as for `Cc1ccccc1NC(=S)NNC(=O)c1cccc(Br)c1`, 11.2 µM (active). As to `S=C(NCCC1=CCCCC1)Nc1ccccc1`, the Potency was 1.78 µM (active). Same read-out and setting: as for `Cc1ccc(C(=O)NCC(=O)OCc2nnc(-c3ccccc3)o2)cc1`, the entry is “inactive”. Still for that read-out and setting: the result for `O=C(CN(C(=O)CCC(=O)Nc1nccs1)c1ccc(F)cc1)NCc1ccc2c(c1)OCO2` reads “inactive”; that for `Cc1ccc(C)c(NC(=S)NCC(c2cccnc2)N2CCOCC2)c1` (stereo not drawn), “inactive”; that for `CC(C)C[C@H](NC(=O)N1CC(=O)Nc2ccccc21)C(=O)N[C@H](Cc1ccccc1)C(=O)O`, “inactive”. Same read-out and setting: as for `COc1ccccc1/C=C/C(=O)NC(=S)N1CCOCC1`, the figure is 7.08 µM (active); as for `COc1c(O)cc2oc(-c3ccc(O)c(O)c3)cc(=O)c2c1O`, “inactive and 12.6 µM (active)”. As for `CC(=O)CCC(=O)c1ccc2ccccc2c1`, the Potency entry was “inactive”. Still for that read-out and setting: as for `CCCCN(CCCC)CCCNC(=O)CN1C(=O)COc2ccc(S(=O)(=O)N3CCC(C)CC3)cc21`, the entry is “inactive”; as for `CNC(=O)c1[nH]cnc1C(=O)N[C@@H](CC(C)C)C(=O)OCc1ccccc1`, 10 µM (active). For the compound `Cc1ccc(-n2c(C)cc(/C=N\NC(=O)CC(=O)NC(C)C)c2C)cc1`, the Potency result was “inactive”. On the same count and under the same terms, the result for `CC(NC(=O)c1ccco1)c1ccc2c(c1)OCO2` (stereo not drawn) reads “inactive”; that for `CCC1CCCCN1C(=S)Nc1ccc(S(=O)(=O)Nc2ncccn2)cc1` (stereo not drawn), “inactive”; that for `CCCCCCn1cc(C(=O)O)c(=O)c2cc(F)c(N3CCCCC3)cc21`, “inactive”. Regarding `CC(=O)c1cccc(OCc2cc(C(=O)NC(C)Cc3cccnc3)no2)c1` (stereo not drawn), the Potency result is “inactive”. On the same count and under the same terms, as for `COCCN1C(=O)C(=O)/C(=C(/O)c2ccc(S(=O)(=O)N3CCOCC3)cc2)C1c1ccc(OC)c(OC)c1` (stereo not drawn), the entry is “inactive”; as for `CC1(C)Cc2c(cnn2-c2cccc(F)c2)C(NC(=O)c2cc[n+]([O-])cc2)C1` (stereo not drawn), “inactive”; as for `CCOC(=O)c1c(NC(=S)Nc2ccccc2C)sc2c1CCC2`, 3.55 µM (active).

Take `Cc1cccc(-c2nc3ccccc3c(=O)n2NC(=O)Cc2ccc(Cl)cc2)c1`: the Potency result is “inactive”.

Consider `O=C(O)c1ccc(OCC2CCCO2)cc1` (stereo not drawn), for which the Potency entry was “inactive”. As to `Cc1cnc(CN(C)C(=O)CC2C(=O)NCCN2Cc2cccc(F)c2F)[nH]1` (stereo not drawn), the Potency result was “inactive”.

Consider `Oc1ccc(-n2nnnc2SCc2c(F)cccc2Cl)cc1`, for which the Potency entry is “inactive”.

On to `Brc1ccccc1C1N=C(c2ccccc2)NO1` (stereo not drawn), for which the Potency result was “inactive”. As to `COc1ccc(/C=N/Nc2cc(N3CCOCC3)nc(C)n2)c(OC)c1`, the Potency entry is “inactive”. On the same count and under the same terms, as for `COc1ccc(CN2CCCC(N3CCc4ccccc4C3)C2)c(O)c1` (stereo not drawn), the entry is “inactive”; as for `Cc1ccc(NC(=O)C2CCCN2C(=O)OCc2ccccc2)cc1C` (stereo not drawn), “inactive”; as for `CC(Sc1nnc(COc2ccccc2)n1-c1ccccc1)C(=O)O` (stereo not drawn), “inactive”.

Turning to `COc1ccc(N)c(OC)c1`, the Potency result was “inactive”.
